Screening data from PubChem.
ERa coact inh = ER-alpha (human) coactivator binding inhibition; inhibition, % at 25.6 µM; P03372; 86,000 tested, 1.7% active; TR-FRET ER-alpha LBD / SRC-1 peptide, estradiol-bound; in the data active = inhibition above about 50%
FAK inh = inhibitors of human focal adhesion kinase | Q05397 | biochemical FAK kinase activity assay | inhibition, %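 (tested at 7 µM)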 | 97,000 tested, 0.84% active; in the data active = inhibition above about 19%
Target sequence (Q05397 whole entry, looked up): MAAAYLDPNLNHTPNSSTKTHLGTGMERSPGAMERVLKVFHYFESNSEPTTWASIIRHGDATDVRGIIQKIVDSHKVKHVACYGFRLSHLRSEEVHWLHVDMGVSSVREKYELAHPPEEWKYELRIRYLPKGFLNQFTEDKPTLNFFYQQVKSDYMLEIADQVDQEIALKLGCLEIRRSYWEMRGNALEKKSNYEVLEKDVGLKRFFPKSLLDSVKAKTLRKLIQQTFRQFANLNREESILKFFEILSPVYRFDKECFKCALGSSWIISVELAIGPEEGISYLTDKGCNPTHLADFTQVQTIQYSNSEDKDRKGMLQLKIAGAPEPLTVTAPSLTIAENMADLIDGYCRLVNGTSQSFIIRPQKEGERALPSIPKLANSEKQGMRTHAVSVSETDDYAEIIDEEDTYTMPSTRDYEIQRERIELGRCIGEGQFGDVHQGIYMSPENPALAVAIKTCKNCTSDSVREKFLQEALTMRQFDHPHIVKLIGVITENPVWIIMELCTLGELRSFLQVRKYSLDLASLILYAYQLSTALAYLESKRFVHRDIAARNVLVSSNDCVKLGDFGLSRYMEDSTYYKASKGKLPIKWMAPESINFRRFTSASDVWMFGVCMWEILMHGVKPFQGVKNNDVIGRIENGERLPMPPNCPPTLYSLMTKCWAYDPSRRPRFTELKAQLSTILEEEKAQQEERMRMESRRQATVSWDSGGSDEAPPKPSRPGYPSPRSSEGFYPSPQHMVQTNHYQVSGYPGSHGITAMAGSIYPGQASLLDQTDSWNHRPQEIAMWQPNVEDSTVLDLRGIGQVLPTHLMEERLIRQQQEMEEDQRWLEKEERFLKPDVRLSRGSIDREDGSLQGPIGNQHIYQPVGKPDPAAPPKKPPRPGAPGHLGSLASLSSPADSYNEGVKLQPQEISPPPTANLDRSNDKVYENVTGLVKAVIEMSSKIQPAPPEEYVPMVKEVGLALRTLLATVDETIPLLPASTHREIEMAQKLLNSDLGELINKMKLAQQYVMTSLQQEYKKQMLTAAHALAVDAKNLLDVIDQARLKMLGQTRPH
ERa SRC1 pot = enhances coactivator binding to human estrogen receptor alpha. P03372. 86,000 tested, 1.3% active. TR-FRET ERalpha-LBD/SRC-Cy5 coactivator binding, 2 h; 100 = basal binding, no effect. coactivator binding (% of control), % at 25.6 µM; in the data active = activity above about 200%;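 also: binding measured in presence of low estradiol as agonist stimulus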
ERb coact inh = blocks coactivator binding to human estrogen receptor beta | Q92731 | TR-FRET ER-beta LBD / SRC1-Cy5 peptide binding; receptor agonist-loaded with 1 µM estradiol | inhibition, % at 25.6 µM | 86,000 tested, 1.3% active;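 active = compounds whose percent inhibition of the receptor-coactivator binding signal exceeds about 50% in the single-dose screen, limit read from the data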
Numbers stand for hits; n = inactive; x = no result given; [ ] = another dose, or the depositor's remark. Hits are enriched below; roughly 3.2% of the tested compounds scored in any of these assays.

SMILES	ERa coact inh	FAK inh	ERa SRC1 pot	ERb coact inh
O=C(NC1CCSC1=O)c1cccc(C(=O)NC2CCSC2=O)c1 (configuration not stated)	n	n	208	n
Cc1cnc(C(=O)OCC(=O)N(C(C)C)C(C)C)cn1	n	n	n	n
COCCn1c(SCC(=O)OCc2ccccc2)nc2c1c(=O)[nH]c(=O)n2C	n	x	n	n
CN(C)c1ccc(/C=C2/C(=O)N(c3ccc([N+](=O)[O-])cc3)N=C2N2CCOCC2)cc1	x	n	x	x
COc1ccccc1CNC(=O)C(CCSC)NC(=O)C1CCC(C)CC1 (configuration not stated)	n	n	n	n
c1cncc(-c2nn[nH]n2)c1	n	n	n	63[fluorescence artefact?]
Cc1ccn2c(-c3csc(NCc4ccco4)n3)c(C)nc2c1	n	x	n	n
COc1ccc(OCC(=O)Nc2cc(-c3nn(C)c(=O)c4ccccc34)ccc2OC)cc1	n	n	677[fluorescence artefact?]	n
O=P(O)(CCc1ccncc1)CN1CCCCC1	n	n	n	n
CC(C)Oc1ccc(CSc2nnc3n(C)c(=O)c4c5c(sc4n23)CCCC5)cc1	n	n	n	n
CCN(CC)S(=O)(=O)c1cccc(-c2nnc(SCCCC(=O)c3ccc(F)cc3)o2)c1	n	n	578[fluorescence artefact?]	n
Cn1c(O)c(C(C#N)=C2N=c3ccccc3=N2)c2ccccc21	80[fluorescence artefact?]	n	n	n
O=c1[nH]c(=O)n(Cc2ccco2)c2c1C(C(F)(F)F)(C(F)(F)F)N=C(CCc1ccccc1)N2	60[fluorescence artefact?]	n	n	n
C=CCn1c(SCC(=O)c2c(N)n(C)c(=O)n(C)c2=O)nc2sc(C)c(C)c2c1=O	x	n	x	x
CCOC(=O)C1=C(O)/C(=C\c2ccc(CNC(=O)C(=O)Nc3ccc(C)c(C)c3)o2)N=C1C	72	n	n	55
Cc1cccc(NC(=O)CCN2C(=O)C3C4C=CC(C4)C3C2=O)c1 (configuration not stated)	n	n	n	n
Cc1cc2oc(=O)cc(CN3CCCc4ccccc43)c2cc1C	n	x	231[fluorescence artefact?]	n
COc1cc(C(Nc2ccccn2)c2ccc3ccc(C)nc3c2O)cc(OC)c1O (configuration not stated)	64[fluorescence artefact?]	n	n	65
Cc1nc(SCC(=O)OCc2ccccc2)c(C#N)c(-c2ccccc2)c1C(=O)Nc1ccccc1	x	n	x	x
O=C(CSc1nc2c(sc3ccccc32)c(=O)n1Cc1ccccc1)NCC1CCCO1 (configuration not stated)	n	n	n	n
Cc1ccc2[nH]c(=O)c(-c3nc4ccccn4c3NCc3ccco3)cc2c1	53	n	n	n
Cc1ccc2c(=O)cc(C(F)F)oc2c1	55[fluorescence artefact?]	n	n	n
O=c1cc(-c2ccccc2Cl)c2c([nH]1)CCC2	n	x	n	57[fluorescence artefact?]
CCN1C(=O)/C(=C2/C=Cc3ccccc3N2C)OC1=S	66[fluorescence artefact?]	n	n	63[fluorescence artefact?]
COc1ccc(N2CCN(C(=O)CSc3nnc(Cn4nnc5ccccc54)n3C)CC2)cc1	n	n	n	n
SMILES	ERa coact inh	FAK inh	ERa SRC1 pot	ERb coact inh
Cc1nc2ccc(-c3nc4cc(N)ccc4o3)cc2[nH]1	n	n	n	n
CCOC(=O)Cn1c(=NC(=O)CSC(C)=O)sc2cc(F)ccc21	n	n	n	n
Cc1onc(COc2ccccc2O)c1Br	n	n	n	n
CC1(C)Cc2nc3sc4c(SCC(=O)NCc5ccccc5)ncnc4c3cc2CO1	n	n	431[fluorescence artefact?]	n
CSc1nnc2c3ccccc3c3ccccc3c2n1	x	n	x	x
COc1ccc(NC(=O)Cn2nnc(-c3ccccc3NC(=O)c3ccco3)n2)cc1	n	n	n	52[fluorescence artefact?]
COc1ccc(OC)c(C2C(C(=O)c3ccco3)=C(O)C(=O)N2CCCN2CCOCC2)c1 (configuration not stated)	n	x	n	n
Cc1c(Nc2cc(N3CCCCCC3)c3nonc3c2[N+](=O)[O-])c(=O)n(-c2ccccc2)n1C	x	n	x	x
Cc1noc(C)c1CSc1nnc(-c2ccncc2)n1-c1ccc(Cl)c(Cl)c1	n	n	n	n
Cc1ccc(C(=O)ONc2ccc(N=NC(=O)c3ccccc3O)cc2)cc1	72	n	n	52
CCOC(=O)c1c(COC(=O)c2ccco2)nc2ccccc2[n+]1[O-]	n	n	n	n
COc1ccc(N2CCN(S(=O)(=O)c3ccc(C(=O)NCc4ccco4)cc3)CC2)cc1	n	n	n	n
CCOC(=O)N1CCN(c2cc(NCCC(=O)O)c3c4c(onc24)-c2ccccc2C3=O)CC1	n	x	n	65[fluorescence artefact?]
CCCCSc1nc2c(cnn2-c2ccc(C)c(C)c2)c(=O)[nH]1	n	n	n	n
CCc1nc2ccc(F)cc2c(C(=O)NC2CCCCC2C)c1C (configuration not stated)	x	n	x	x
COc1ccccc1N1CCN(C(=O)c2cc3c(s2)CCC3)CC1	64	n	n	n
CCCSc1nc2c(cnn2-c2ccc(C)c(C)c2)c(=O)[nH]1	50[fluorescence artefact?]	n	244[fluorescence artefact?]	54[fluorescence artefact?]
COc1cc(C(=O)OCC(=O)Nc2c(F)c(F)c(F)c(F)c2F)cc(OC)c1OC	58	n	n	n
COc1cc2[nH]c(=O)n(CCCCCC(=O)N3CCN(c4ccccc4)CC3)c(=O)c2cc1OC	n	n	n	n
Nc1ccc2nc(-c3ccccc3)[nH]c2c1	82[fluorescence artefact?]	n	n	n
CC1CCCN(C(=O)CCCn2c(=S)[nH]c3ccccc3c2=O)C1 (configuration not stated)	n	n	n	n
O=C(c1cccc(F)c1)N1CCN(C(=O)c2cc(-c3ccc(Cl)cc3Cl)on2)CC1	n	n	n	n
c1cc2ccc3ccc(-n4cnnn4)c4ccc(c1)c2c34	x	n	x	x
CCn1c(SCC(=O)NCC(=O)Nc2ccc(F)cc2)nnc1-c1cccs1	n	n	n	n
COc1ccc(-c2nc(Cn3c(SCc4ccc(C)cc4)nc4ccncc43)c(C)o2)cc1OC	n	n	217	n
SMILES	ERa coact inh	FAK inh	ERa SRC1 pot	ERb coact inh
Cc1cc(C)cc(NC(=O)Cn2c(=O)oc3cc(S(=O)(=O)N4CCC(C)CC4)ccc32)c1	89[fluorescence artefact?]	n	n	54[fluorescence artefact?]
C=CCOC(=O)c1sc(N2C(=O)c3oc4ccccc4c(=O)c3C2c2ccco2)nc1C (configuration not stated)	54	x	n	61
C=CCn1c(SCc2nc(N)nc(N3CCCCC3)n2)nnc1-c1ccco1	n	n	n	n
CCc1ccc(CCC(=O)Nc2ccc(OC)cc2)o1	n	n	n	n
CCOC(=O)c1cnc(-n2cc(C)cn2)nc1NCc1ccc2c(c1)OCO2	65[fluorescence artefact?]	n	n	n
Cc1csc(SCC(=O)N2CCN(S(=O)(=O)c3ccc(Cl)cc3)CC2)n1	n	n	n	n
O=C(NC1CCCC1)c1cnn2c(C(F)(F)F)cc(-c3ccc4c(c3)OCO4)nc12	60[fluorescence artefact?]	n	n	n
COc1ccc(-n2c(=S)[nH]c3cc(C(=O)NCCCN4CCCC4=O)ccc3c2=O)c(OC)c1	n	n	n	n
O=C(Cn1ncn2c(cc3ccccc32)c1=O)NCCC1=CCCCC1	n	n	n	n
C=CCSc1nc(N)c(C#N)c(-c2ccccc2)c1C#N	n	n	238[fluorescence artefact?]	n
COc1cc2c(=O)n(Cc3ccco3)c(=O)n(CC(=O)c3cccc(Br)c3)c2cc1OC	n	n	283[fluorescence artefact?]	n
CCCCCCCOC1(c2ccccc2)OC(=O)c2ccccc21 (configuration not stated)	x	n	x	x
Cn1c(SCC(=O)N2CCN(c3ccccc3)CC2)nnc1-c1ccco1	n	n	n	n
COc1ccc(C)cc1S(=O)(=O)N(CC(=O)NCc1ccc(Cl)cc1)Cc1ccccc1	n	n	n	n
